This passage reports potency estimated from few doses results from PMC11062922 (Nature Chemical Biology, 2023).

Read-outs that look alike come from different tables or passages of the source.

Holding throughout (set-up): species or system human, MV4-11 + K-562 + COLO205 + SK-N-BE2 + OVCAR-8
Assay [1] has as its system CHEK1. Conditions: read-out: apparent Kd, n = 1.
The test system of assay [2] is EPHA4. Conditions: read-out: apparent Kd, compound concentrations: 100 nM and 1000 nM (sheet 'Samples'), n = 1.
For assay [3], the system named is EPHB2. As to conditions: read-out: apparent Kd, compound concentrations: 100 nM and 1000 nM (sheet 'Samples'), n = 1.
Assay [4] relates to EPHB4. As to conditions: read-out: apparent Kd, compound concentrations: 100 nM and 1000 nM (sheet 'Samples'), n = 1.
Assay [5] concerns TNK2. Conditions: read-out: apparent Kd, n = 1.
In assay [6] the test system is CDK16. As to conditions: read-out: apparent Kd, n = 1.
Assay [7] has as its system ATM. As to conditions: read-out: apparent Kd, n = 1.
Assay [8] deals with EPHA5. As to conditions: read-out: apparent Kd, compound concentrations: 100 nM and 1000 nM (sheet 'Samples'), n = 1.
The test system of assay [9] is AURKA. Conditions: read-out: apparent Kd, n = 1.
The test system of assay [10] is STK4. As to conditions: read-out: apparent Kd, n = 1.
For assay [11], the system named is MAPK10. Conditions: read-out: apparent Kd, n = 1.
Assay [12] relates to MAPK9. As to conditions: read-out: apparent Kd, n = 1.
Assay [13] has as its system MARK3. Conditions: read-out: apparent Kd; compound concentrations:100 nM and 1000 nM (sheet 'Samples'); n = 1.
Assay [14] has as its system PRKAG2. Conditions: read-out: apparent Kd; compound concentrations: 100 nM and 1000 nM (sheet 'Samples'), CATDS: 4.1666716087244697E-2; n = 1.
For assay [15], the system named is TNK1. Conditions: read-out: apparent Kd; compound concentrations: 100 nM and 1000 nM (sheet 'Samples'), CATDS: 0.384256828153267; n = 1.
The subject of assay [16] is PRKACA. As to conditions: read-out: apparent Kd, n = 1.
The subject of assay [17] is CAMKK2. As to conditions: read-out: apparent Kd; compound concentrations: 100 nM and 1000 nM (sheet 'Samples'), CATDS: 1.7349658835090001E-2; n = 1.
The test system of assay [18] is PRKACB. Conditions: read-out: apparent Kd, n = 1.
Assay [19] deals with CSNK1D. As to conditions: read-out: apparent Kd; compound concentrations:100 nM and 1000 nM (sheet 'Samples'); n = 1.
Setting [20] is: compound concentrations:100 nM and 1000 nM (sheet 'Samples').

Take `CNCC1CCn2c(c(C3=C(c4cn(C)c5ccccc45)C(=O)NC3=O)c3ccccc32)C1` (centres unmarked) [RO0318676-000]: the potency estimated from few doses in assay [1] (compound concentrations: 100 nM and 1000 nM (sheet 'Samples'), CATDS: 3.6585074112693398E-2) was 754 nM; in [2] (CATDS: 2.83796334007482E-2), 1680 nM; in assay [3] (CATDS: 2.91102387203203E-2), 1530 nM; in [4] (CATDS: 3.3476248277138E-2), 973 nM; in assay [5] (compound concentrations: 100 nM and 1000 nM (sheet 'Samples'), CATDS: 3.7292246432418498E-2), 715 nM.

`Cl.Nc1nc(-c2ccc3c(c2)C(=Cc2cc(Br)c(O)c(Br)c2)C(=O)N3)cs1` [GW407323A]: the potency estimated from few doses in assay [6] (compound concentrations: 100 nM and 1000 nM (sheet 'Samples'), CATDS: 4.1043878899959203E-2) was 464 nM.

For the compound `CC(C)N1CC(=O)N(C)c2cnc(Nc3cccc(S(=O)(=O)CCN4CCOCC4)c3)nc21` [BI00009348], the potency estimated from few doses in assay [7] (compound concentrations: 100 nM and 1000 nM (sheet 'Samples'), CATDS: 0.21813144295739101) was 112 nM.

With `Cl.Cn1cc(C2=C(c3c4n(c5ccccc35)CCNC4)C(=O)NC2=O)c2ccccc21` [RO0318365-001], in assay [8] (CATDS: 5.66388945901121E-2), the potency estimated from few doses was 1210 nM.

Consider `COc1cccc(C2=C(c3c(C)n(C)c4ccccc34)C(=O)NC2=O)c1` [RO3300167-000], for which the potency estimated from few doses is 490 nM in assay [9] (compound concentrations: 100 nM and 1000 nM (sheet 'Samples'), CATDS: 0.14578513534179899); 646 nM in [10] (compound concentrations: 100 nM and 1000 nM (sheet 'Samples'), CATDS: 0.12261986260266899).

Take `NS(=O)(=O)c1ccc(NC=C2C(=O)Nc3ccc4ncsc4c32)cc1` [GW589933X]: the potency estimated from few doses in assay [6] (compound concentrations: 100 nM and 1000 nM (sheet 'Samples'), CATDS: 3.8979394521984997E-2) is 193 nM; in assay [10] (compound concentrations: 100 nM and 1000 nM (sheet 'Samples'), CATDS: 3.75205363662858E-2), 208 nM.

`NS(=O)(=O)c1cccc(-c2ccc3c(NC(=O)C4CC4)n[nH]c3c2)c1` [SB-741905]: the potency estimated from few doses in [7] (compound concentrations: 100 nM and 1000 nM (sheet 'Samples'), CATDS: 0.31609765928995098) is 205 nM.

As for `COc1cc[nH]c1/C=C1\C(=O)Nc2ccc(F)c(C#C[C@@H](O)[C@@H](N)[C@@H](C)O)c21` [RO0283120-000], the potency estimated from few doses in assay [6] (setting [20]) is 235 nM; in assay [11] (setting [20]) it was 654 nM; in assay [12] (setting [20]), 321 nM; in assay [13], 528 nM; in assay [10] (setting [20]) it was 765 nM.

For `Cn1cc(C2=C(c3ccc(OC[C@@H](O)CO)cc3)C(=O)NC2=O)c2ccccc21` [RO3208546-000], the potency estimated from few doses in assay [2] (CATDS: 3.51410618583008E-2) is 1520 nM; in assay [8] (CATDS: 3.9302113752780102E-2) it was 1120 nM; in assay [3] (CATDS: 4.4288817418137498E-2), 840 nM; in assay [4] (CATDS: 6.3567639225114006E-2), 415 nM; in assay [14], 967 nM; in assay [15] it was 31.7 nM. Also, the potency estimated from few doses in [5] (compound concentrations: 100 nM and 1000 nM (sheet 'Samples'), CATDS: 6.2991293235435897E-2) was 422 nM.

For the compound `CCn1c(-c2nonc2N)nc2cncc(C(=O)N3CC[C@H](N)C3)c21.Cl` [SB-772077-B], in [16] (setting [20]), the potency estimated from few doses was 790 nM.

With `CC(C)(CO)CNC(=O)c1ccc2c(c1)/C(=N/Nc1ccc(S(N)(=O)=O)cc1)C(=O)N2` [GW301784X], the potency estimated from few doses in [6] (setting [20]) is 53 nM.

On to `Nc1nccc(-c2ccc3c(N)n[nH]c3c2)n1` [GSK1034945A], for which, in assay [13], the potency estimated from few doses is 1040 nM.

Turning to `NS(=O)(=O)c1ccc(N/N=C2\C(=O)Nc3ccc4ncccc4c32)cc1` [GW305178X], in [10] (compound concentrations: 100 nM and 1000 nM (sheet 'Samples'), CATDS: 4.4831401788358302E-2), the potency estimated from few doses was 1360 nM.

For the compound `Cl.Cl.NCC(NC(=O)c1cc(-c2ccnc3[nH]ccc23)cs1)c1ccccc1.NCC(NC(=O)c1cc(-c2ccnc3[nH]ccc23)cs1)c1ccccc1` (centres unmarked) [GSK1229959A], the potency estimated from few doses was 1720 nM in assay [17]; 2280 nM in assay [6] (compound concentrations: 100 nM and 1000 nM (sheet 'Samples'), CATDS: 1.6665892971292499E-2); 27.5 nM in assay [16] (compound concentrations: 100 nM and 1000 nM (sheet 'Samples'), CATDS: 5.4700328593155198E-2); 56 nM in assay [18] (compound concentrations: 100 nM and 1000 nM (sheet 'Samples'), CATDS: 4.1114005800974601E-2).

As for `Cl.Cl.NC[C@H](CC1CCCCC1)NC(=O)c1ccc(-c2ccnc3[nH]ccc23)s1.NC[C@H](CC1CCCCC1)NC(=O)c1ccc(-c2ccnc3[nH]ccc23)s1` [GSK1581428A], the potency estimated from few doses was 31 nM in assay [16] (setting [20]) and 49.7 nM in assay [18] (setting [20]).

As for `CCC(CC)(CC)n1cnc2c(N)ncnc21` [SKF-97620], the potency estimated from few doses in [7] (compound concentrations: 100 nM and 1000 nM (sheet 'Samples'), CATDS: 0.160358426493935) is 43.6 nM.

Regarding `CN[C@H](C#Cc1c(F)ccc2c1/C(=C/c1[nH]ccc1OC)C(=O)N2)CO.Cl` [RO0283049-001], the potency estimated from few doses is 167 nM in [6] (compound concentrations: 100 nM and 1000 nM (sheet 'Samples'), CATDS: 4.8469274935302599E-2); 751 nM in assay [11] (compound concentrations: 100 nM and 1000 nM (sheet 'Samples'), CATDS: 2.5716910898498702E-2); 135 nM in assay [12] (compound concentrations: 100 nM and 1000 nM (sheet 'Samples'), CATDS: 5.4093082413128303E-2); 674 nM in [10] (compound concentrations: 100 nM and 1000 nM (sheet 'Samples'), CATDS: 2.6680938989094499E-2).

Consider `CN(C)c1ccc2c(c1)/C(=C/Nc1ccc(S(N)(=O)=O)cc1)C(=O)N2` [GW416469X], for which the potency estimated from few doses in [10] (compound concentrations: 100 nM and 1000 nM (sheet 'Samples'), CATDS: 7.4915408427864094E-2) was 1510 nM.

For `Cc1cc(NC(=O)c2cccc(NC(=O)/C=C/CN(C)C)c2)ccc1Nc1nccc(-c2cccnc2)n1` [JNK-IN-7], the results for the potency estimated from few doses in assay [7] (setting [20]), in [19] and in [12] (setting [20]) were 273 nM, 1190 nM and 6.45 nM, respectively.

In the case of `O=C1N=C(NCCc2cccs2)S/C1=C\c1ccc2ncccc2c1` [RO4508348-000], in [7] (compound concentrations: 100 nM and 1000 nM (sheet 'Samples'), CATDS: 0.23427621692245501), the potency estimated from few doses is 314 nM.

Take `O=C(Nc1n[nH]c2nc(-c3ccccc3O)ccc12)C1CC1` [SB-711880]: the potency estimated from few doses is 286 nM in assay [9] (setting [20]); 967 nM in assay [1] (setting [20]); 1610 nM in assay [13]; 345 nM in [10] (setting [20]); 517 nM in assay [5] (setting [20]).
